Laboratory results reported in PubChem BioAssay (NCATS).
Inconclusive results are not listed. Activity calls are given as the source filed them. The call rests on the fitted dose curve; in most records, active means well fitted curve in the direction sought with a large enough effect; inconclusive means small, poorly fitted or top-dose-only effect, or another doubt; inactive means no such curve, though single readings can be large; an effect the other way counts as inactive or inconclusive.

Key:
[1] = biological target: Calcium and integrin-binding protein 1 (Homo sapiens) (UniProt Q99828); experiment: Primary qHTS for Identification of Calcium Integrin Binding Protein 1 (CIB1) Competitor (AID 1508620); conditions: CIB1-GST / FITC-alphaIIb peptide fluorescence polarization; series mostly up to 57.7 µM;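 further: GST tagged CIB1 binding a fluorescein labelled alphaIIb integrin peptide tracer; top concentration of the series differs between compounds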
How it was run: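 Fluorescence polarization competition: CIB1-GST (1 uM final) preincubated with compound 15 min at room temperature, then FITC-labeled alphaIIb peptide (100 nM final) added for another 15 min. Polarization read at Ex 480/Em 540.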

[2] = Primary qHTS for inhibitors of nuclear receptor binding SET domain protein 2 (NSD2) in an isogenic RCH-ACV NSD2 p.E1099K mutant (9B) (AID 1645876); conditions: RCH-ACV NSD2 E1099K (9B) viability, CellTiter-Glo, 72 h; series mostly up to 44.9 µM; further: nearly all actives have a fitted effect of over 70% in size
[3] = Primary qHTS for inhibitors of nuclear receptor binding SET domain protein 2 (NSD2) in an RCH-ACV wild type WT cells (2C) (AID 1645877); conditions: RCH-ACV (leukaemia line) NSD2 WT (2C) viability, CellTiter-Glo, 72 h; series mostly up to 44.9 µM; further: nearly all actives have a fitted effect of over 70% in size
On the % scale 0 is the no-effect control and ±100 the full control effect.

Calcium and integrin-binding protein 1 (Homo sapiens), sequence (Q99828 whole entry, looked up): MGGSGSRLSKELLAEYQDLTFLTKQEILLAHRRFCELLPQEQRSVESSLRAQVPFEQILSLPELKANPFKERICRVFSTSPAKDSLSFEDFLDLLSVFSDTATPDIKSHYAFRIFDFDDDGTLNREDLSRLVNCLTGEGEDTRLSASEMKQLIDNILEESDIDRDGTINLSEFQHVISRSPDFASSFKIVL

CC(C)(CC(=O)N1CCCC1)NCC(=O)N1C[C@@H](F)C[C@H]1C#N
inactive: Potency [1] | Potency [2] | Potency [3]

COc1ccc(OC2OC(CO[C@@H]3O[C@@H](C)[C@H](O)[C@@H](O)[C@H]3O)C(O)C(O)C2O)cc1OC (some centres not stated)
inactive: Potency [1] | Potency [2] | Potency [3]

O=C(Cc1ccc(Cl)cc1)Nc1cnccc1C(=O)O
inactive: Potency [1] | Potency [2] | Potency [3]

CC1(C)C2CC[C@@]34CC(CC[C@H]3[C@]2(C)CC[C@@H]1O[C@@H]1O[C@H](CO)[C@@H](O)[C@H](O)[C@H]1O)[C@](C)(O)C4 (some centres not stated)
inactive: Potency [1] | Potency [2] | Potency [3]

CC1=C2C(=O)C=C(CO)C2C2OC(=O)C(CS(=O)(=O)O)C2C(OC(=O)Cc2ccc(O)cc2)C1 (configuration not stated)
inactive: Potency [1] | Potency [2] | Potency [3]

O=C(/C=C/c1ccc(O)cc1)O[C@H]1[C@H](OC2CCCCC2O)O[C@H](CO)[C@@H](O)[C@@H]1O (some centres not stated)
inactive: Potency [1] | Potency [2] | Potency [3]

CC[C@H](C)[C@H](NC(=O)[C@H](Cc1ccc(O)cc1)NC(=O)[C@@H](N)C(C)C)C(=O)N[C@@H](Cc1cnc[nH]1)C(=O)N1CCC[C@H]1C(=O)N[C@@H](Cc1ccccc1)C(=O)O
inactive: activity change, negative = inhibition [1] 2.56% [at 12.4 µM] | outcome [2] inactive [at 4.96 µM] | activity change, negative = cell killing [3] 2.6% [at 4.96 µM]

NC(=O)[C@H](Cc1ccccc1)NC(=O)[C@H](CCCN=C(N)N)NC(=O)C12CC3CC(CC(C3)C1)C2
inactive: Potency [1] | activity change, negative = viability loss [2] -0.15% [at 9.23 µM] | activity change, negative = cell killing [3] 0.0232% [at 9.23 µM]

C[C@]1(O)CC[C@@H]2C(C(=O)O)=CO[C@@H](O[C@@H]3O[C@H](COC(=O)/C=C/c4ccc(O)c(O)c4)[C@@H](O)[C@H](O)[C@H]3O)[C@@H]21
inactive: Potency [1] | Potency [2] | Potency [3]
